Compounds without any hit were thinned out: in the full panel of roughly 83,000, 20% have a hit.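 Assay: single dose, 48 h. Readout: percent growth (0 = no net growth; negative = cell death). Active: <10.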 Unmarked numbers belong to inactive results. Activity calls are given as the source filed them.
Key:
Assay in all cases: NCI-60 one-dose screen, 48 h (100 = growth as untreated, 0 = no growth, -100 = all killed)
Details in all cases: 10 µM
[1] = tested on: NCI-H23 lung
[2] = tested on: NCI-H226 lung
[3] = tested on: NCI-H322M lung
[4] = tested on: HOP-62 NSCLC
[5] = tested on: NCI-H460 lung
[6] = tested on: HOP-92 NSCLC
[7] = tested on: NCI-H522 lung
[8] = tested on: A549/ATCC NSCLC
[9] = tested on: 786-0 renal
[10] = tested on: COLO 205 colon
[11] = tested on: DU-145 prostate
[12] = tested on: K-562 leukemia
[13] = tested on: MDA-MB-231 breast
[14] = tested on: RXF 393 renal
[15] = tested on: SF-268 CNS
[16] = tested on: SF-295 CNS
[17] = tested on: SF-539 CNS
[18] = tested on: UACC-257 melanoma
[19] = tested on: M14 melanoma
[20] = tested on: MALME-3M melanoma

Row | SMILES | growth [1] | growth [2] | growth [3] | growth [4] | growth [5] | growth [6] | growth [7] | growth [8] | growth [9] [%] | growth [10] | growth [11] | growth [12] | growth [13] | growth [14] | growth [15] | growth [16] | growth [17] | growth [18] | growth [19] | growth [20]
1 | COc1cc(Cn2c(-c3ccccc3)c(Cl)c3c2-c2oncc2CC3)cc(OC)c1 | 72.2% | 109% | 68.5% | 102% | 46.3% | 51.7% | 9.45% (active) | 53.5% | 74.7 | 113% | 95.9% | 12.9% | 67.5% | 115% | 68.8% | 61% | 93.9% | 86% | 79% | –
2 | CCOc1nc(-c2ccccc2)cc2c(O)c(C(=O)NC(C)C)[nH]c(=O)c12 | 97% | 105% | 120% | 99.7% | 105% | 58.2% | 88.3% | 104% | 112 | 118% | 107% | 95% | 106% | 78.1% | 105% | 89.9% | 99.3% | 84.8% | 101% | –
3 | O=c1oc2c3ccc4cnccc4c3[nH]c2c2ccccc12 | 65% | 77.1% | 78.6% | 70.8% | 5.33% (active) | 49.2% | -11.5% (active) | 0.199% (active) | 12.2 | -57.2% (active) | 16.9% | 21.1% | 68.2% | – | 23% | 75.6% | -72.1% (active) | 1.25% (active) | 67.3% | -80.8% (active)
4 | O=[N+]([O-])c1ccc(S(=O)(=O)OCCCCOS(=O)(=O)c2ccc([N+](=O)[O-])cc2)cc1 | 102% | 90.1% | 112% | 98.5% | 108% | 110% | 96.8% | 103% | 99 | 117% | 107% | 94.7% | 106% | 112% | 106% | 105% | 104% | 108% | 104% | –
5 | Cc1cc(C#Cc2ccccc2)ccc1-n1c(/C=C/c2cc(O)ccc2O)nc2ccccc2c1=O | -11.6% (active) | -41% (active) | -19.5% (active) | -33.1% (active) | -48.5% (active) | -17.9% (active) | -74.6% (active) | 8.93% (active) | 17.4 | -65.9% (active) | 2.27% (active) | 7.36% (active) | -24.2% (active) | -27.9% (active) | 5.15% (active) | -14.6% (active) | -20.9% (active) | 20% | -3.57% (active) | –
6 | CCOC(=O)c1sc(NC(=O)c2cc(OC)c(OC)c(OC)c2)nc1C | 93.3% | 88.8% | 161% | 116% | 108% | 46.9% | 67.4% | 101% | 114 | 122% | 110% | 51.2% | 96.3% | 119% | 97.3% | 110% | 103% | 108% | 118% | –
7 | CC(=O)Nc1ccc2c(c1)C(N1CC3CCC(CC3)C1)c1ccccc1-2 (configuration not stated) | 90.7% | 85% | 115% | 96.5% | 64.3% | 64.2% | 108% | 85.9% | 92.5 | 68.6% | 109% | 58.9% | 91.6% | 81.9% | 92.7% | 101% | 97.2% | 84.1% | 102% | –
8 | CCCCCN(CCCCC)C(C)C(O)c1ccc2cc(Cl)c3ccccc3c2c1 (configuration not stated) | 84.9% | 86.2% | 103% | 92.1% | 80.5% | 55.9% | 90% | 102% | 98.5 | 83.9% | 109% | 81.4% | 92.7% | 97.5% | 102% | 82.7% | 104% | 97.7% | 93.1% | –

From PubChem BioAssay (NCI)
